Compound activity (PubChem)
GLP-1R inv ag: acts as inverse agonist at human GLP-1 receptor. HEK293 GLP-1R CRE-luciferase, luminescence, 24 h; GLP-1R form is constitutively active. Potency, µM (top dose mostly 38.3 µM), inactives show at the highest dose activity change, negative = inhibition, hits mostly inhibitors. P43220. 410,000 compounds, 1.6% hits; note: % is set by controls: 0 for no effect and ±100 for the full control effect; nearly all actives have a fitted effect of over 55% in size
Target sequence (P43220 whole entry, looked up): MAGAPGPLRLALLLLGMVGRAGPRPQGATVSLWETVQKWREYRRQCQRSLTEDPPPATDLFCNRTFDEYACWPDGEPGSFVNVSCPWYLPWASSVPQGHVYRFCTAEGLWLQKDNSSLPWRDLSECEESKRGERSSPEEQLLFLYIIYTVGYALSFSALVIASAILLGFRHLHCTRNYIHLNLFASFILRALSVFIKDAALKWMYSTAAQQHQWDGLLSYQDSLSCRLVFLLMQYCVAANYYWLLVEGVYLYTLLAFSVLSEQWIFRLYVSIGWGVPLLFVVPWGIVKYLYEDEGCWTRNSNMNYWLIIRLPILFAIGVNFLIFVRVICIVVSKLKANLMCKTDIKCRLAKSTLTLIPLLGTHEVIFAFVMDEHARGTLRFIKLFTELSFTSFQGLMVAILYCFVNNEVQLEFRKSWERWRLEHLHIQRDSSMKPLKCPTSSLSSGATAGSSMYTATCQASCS
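Luminescence readout: a drop in cAMP-driven luciferase signal flags inverse agonism at a constitutively active GLP-1R stably expressed in HEK293. Compound exposure lasted 24 hr at 37 deg C, 5% CO2.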
PTHR1 ag: activates the human parathyroid hormone receptor PTHR1; Q03431; HEK293 GP2 PTHR1 cells, GloSensor cAMP luminescence, 1 h; Potency, µM (series often up to 115 µM), inactives show at the highest dose activation, hits mostly activators; 410,000 compounds, 0.075% hits; note: nearly all actives have a fitted effect of over 55% in size
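HEK-293-derived GP2 cells expressing PTHR1 and a GloSensor cAMP reporter, 3,000/well, plated overnight, given luciferin plus IBMX (each 0.5 mM as added) for 1 h at 37 °C, then compound for 1 h at 37 °C. Luminescence was read after 15 min at room temperature.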
KAT2A inh: blocks human GCN5L2 histone acetyltransferase | Q92830 | GCN5L2 HAT assay, ThioGlo1 CoA-SH fluorescence | Potency, µM (highest dose often 58.9 µM), for inactives: at the highest dose activity change, negative = inhibition, most hits filed as inhibitors | 390,000 compounds, 0.21% hits | AID 504327; note: % is set by controls: 0 for no effect and ±100 for the full control effect
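ThioGlo1-coupled HAT assay: 20nM GCN5L2, 70uM acetyl-CoA, 75uM H3(1-25) peptide, pH 7.5. Fluorescence read at 340/540nm at start and after 20 min at room temperature.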
RGS4 inh: blocks human RGS4-accelerated GTP hydrolysis; Potency, µM (top dose mostly 114 µM), inactives show at the highest dose activity change, negative = inhibition, hits mostly inhibitors; AID 504845; P49798; Transcreener GDP fluorescence polarization, RGS4-accelerated GTP hydrolysis; 390,000 compounds, 0.039% hits; note: % is set by controls: 0 for no effect and ±100 for the full control effect; nearly all actives have a fitted effect of over 75% in size
Target sequence (P49798 whole entry, looked up): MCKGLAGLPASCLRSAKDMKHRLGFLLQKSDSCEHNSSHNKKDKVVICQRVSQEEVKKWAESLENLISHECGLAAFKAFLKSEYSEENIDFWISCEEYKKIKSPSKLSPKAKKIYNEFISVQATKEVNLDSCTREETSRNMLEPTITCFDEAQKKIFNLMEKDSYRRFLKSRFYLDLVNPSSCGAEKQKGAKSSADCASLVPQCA
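MLSMR compounds (23 nl, pin-transferred) preincubated 10 min at room temperature with a 500nM (2x) first reagent, then RGS4 at 900nM (2x) plus Transcreener GDP mix added; fluorescence polarization (620/688 nm) read before and after 90 min at 30 °C.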
HEK293 tox: cytotoxicity in counter-screen for GLP-1R inverse agonists. AID 624418. Potency, µM (series often up to 38.3 µM), inactives show top-dose activity change, negative = inhibition, actives largely listed as inhibitors. HEK293 cAMP-luciferase reporter cells, luminescence, 24 h. 410,000 compounds, 0.13% hits;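 note: loss of luciferase light is scored as toxicity; % is set by controls: 0 for no effect and ±100 for the full control effect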
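Quantitative HTS format, 1536 wells, 200 cells/uL seeded. Compounds: 23 nL, 24 h, 37 °C. Detection: luciferase reagent, luminescence at 12 min RT; decreased signal taken as cytotoxic.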
GLP1R ag: GLP-1 receptor (human) agonism; Potency, µM (titrated, usually from 45.6 µM), inactives show at the top dose activation, hits mostly activators; HEK293 GLP-1R CRE-luciferase, luminescence, 4-6 h; cells express a hypersensitive GLP-1R form; P43220; 380,000 compounds, 0.007% hits; note: % of control where 0% means no effect
* = called active by the depositor; [ ] = dose if it differs, or a comment. Compounds with a hit are over-represented: about 1.8% of the library has one in this group of screens. Calls come from the whole dose curve; as a rule, active = well fitted curve in the direction sought with a large enough effect; inconclusive = small, poorly fitted or top-dose-only effect, or another doubt; inactive = no such curve, though single readings can be large; an effect the other way counts as inactive or inconclusive. Potency is the fitted concentration of half-maximal effect.

CCCSc1cc(OC)c(CCN)cc1OC was read as GLP1R ag 9%[110 µM].
CCOC(=O)c1cc(-c2ccccc2)n(CCCC(=O)Nc2ccc(C)c(C)c2)c1C was read as GLP-1R inv ag inconclusive, PTHR1 ag -20%, KAT2A inh -12%, RGS4 inh -4% and HEK293 tox -21%.
CCOCCCNC(=O)c1c[nH]c2ccc(S(=O)(=O)N(C)c3ccc(Cl)cc3F)cc2c1=O was read as GLP-1R inv ag -21%, PTHR1 ag -34%, KAT2A inh -2%, RGS4 inh 6% and HEK293 tox -21%.
Screening COc1ccc(S(=O)(=O)NCCc2sc3nc(-c4ccc(C)cc4)nn3c2C)cc1F returned GLP-1R inv ag inconclusive, PTHR1 ag -56%, KAT2A inh 4%, RGS4 inh -21% and HEK293 tox 10%.
Screening Clc1ccc(CSC(Cn2ccnc2)c2ccc(Cl)cc2Cl)cc1 (stereo not given) returned GLP-1R inv ag inconclusive, PTHR1 ag -6%, KAT2A inh -8%, RGS4 inh 8%, HEK293 tox 1% and GLP1R ag -5%.
C=CCN1C(=O)/C(=C/c2ccc(Br)s2)C(=O)NC1=S was read as GLP-1R inv ag -9%, PTHR1 ag inactive, KAT2A inh -24%, RGS4 inh inconclusive, HEK293 tox -22% and GLP1R ag -15%.
For CSc1cccc(NC(=O)C2CCN(C(=O)c3cnn(-c4ccccc4)c3-n3cccc3)CC2)c1 the results were GLP-1R inv ag inconclusive, PTHR1 ag -23%, KAT2A inh -7%, RGS4 inh 10% and HEK293 tox 4%.
Cc1ccc(C2(c3ccc(C)cc3)CC2C(=O)Nc2ccc([N+](=O)[O-])cc2O)cc1 (stereo not given) was read as GLP-1R inv ag 4µM*, PTHR1 ag -48%, KAT2A inh -28%, RGS4 inh inconclusive, HEK293 tox inconclusive and GLP1R ag -39%.
Screening CN1CCN(CCOC2c3ccccc3CSc3ccc(Cl)cc32)CC1 (stereo not given) returned GLP-1R inv ag inconclusive, PTHR1 ag inactive, KAT2A inh 1%, RGS4 inh -28%, HEK293 tox inconclusive and GLP1R ag 5%.
For CCN(CCCl)c1cc(CN(C)C)cc(NC(=O)c2ccc(C(=O)Nc3cc(CN(C)C)cc(N(CC)CCCl)c3)cc2)c1 the results were GLP-1R inv ag inconclusive, PTHR1 ag inactive, RGS4 inh -22%, HEK293 tox 2.8µM* and GLP1R ag -9%.
Screening Cc1ccc(C(=O)/C=C/c2ccccc2[N+](=O)[O-])cc1 returned GLP-1R inv ag inconclusive, PTHR1 ag -45%, KAT2A inh -4%, RGS4 inh -37%, HEK293 tox inconclusive and GLP1R ag -5%.
`Cc1cccc(OP(N)(=O)Oc2cccc(C)c2C)c1C` gave GLP-1R inv ag 11µM*, PTHR1 ag -25%, KAT2A inh 1%, RGS4 inh 8%, HEK293 tox -4% and GLP1R ag 6%.
Clc1ccc2c(c1)C(OC1CN3CCC1CC3)c1ccccc1CS2 (stereo not given) was read as GLP-1R inv ag 2.8µM*, PTHR1 ag -8%, KAT2A inh -2%, RGS4 inh -16%, HEK293 tox inconclusive and GLP1R ag -20%.
Screening O=C(COc1ccc(Br)cc1)N1CCN(Cc2c[nH]c3ccccc23)CC1 returned GLP-1R inv ag inconclusive, PTHR1 ag -95%, KAT2A inh -10%, RGS4 inh -32%, HEK293 tox -26% and GLP1R ag 8%.
Cc1ccc(Cl)cc1NC(=O)N(Cc1ccc2c(c1)OCO2)C1CCN(Cc2ccccc2)CC1 was read as GLP-1R inv ag inconclusive, PTHR1 ag inactive, KAT2A inh -1%, RGS4 inh -12% and HEK293 tox 24%.
O=C(CN1CCN(C(=O)CNC(=O)c2ccc(-c3ccccc3)cc2)CC1)Nc1ccccc1Cl was read as GLP-1R inv ag 10µM*, PTHR1 ag -42%, HEK293 tox -29% and GLP1R ag -1%.
`COc1ccc(Cc2c(O)[nH]c(=S)[nH]c2=O)cc1` gave GLP-1R inv ag 15%, PTHR1 ag 24%, KAT2A inh 6.3µM*, RGS4 inh -35%[56.9 µM], HEK293 tox 9% and GLP1R ag 1%.
COC(=O)C1=C(c2ccc(OCc3ccccc3)cc2)C[C@@H]2CC[C@H]1N2C(=O)NCc1ccccc1 was read as GLP-1R inv ag inconclusive, PTHR1 ag inactive, KAT2A inh -5%, RGS4 inh -2%, HEK293 tox -2% and GLP1R ag -7%.
Screening CCOc1ccc(N(Cc2ccc(C(=O)O)cc2)S(=O)(=O)c2ccc(C)cc2)cc1 returned GLP-1R inv ag inconclusive, PTHR1 ag -7%, KAT2A inh -8%, RGS4 inh -6%, HEK293 tox inconclusive and GLP1R ag -2%.
Screening C=CCn1cccc(/C=C/C(=O)c2ccc(C(C)(C)C)cc2)c1=S returned GLP-1R inv ag 13µM*, PTHR1 ag -29%, KAT2A inh -7%, RGS4 inh inconclusive, HEK293 tox inconclusive and GLP1R ag -21%.
Screening O=C(NCCN1CCC2(CC1)C(=O)NCN2c1cccc(F)c1)c1ccc2ccccc2c1 returned GLP-1R inv ag 7.9µM*, PTHR1 ag -9%, HEK293 tox 5% and GLP1R ag -5%.
`Cc1ccc2nc(-c3ccncc3)cc(C(=O)N3CCC4(CC3)OCCO4)c2c1` gave GLP-1R inv ag 2%, PTHR1 ag inactive, KAT2A inh -8%, RGS4 inh 32%, HEK293 tox 8% and GLP1R ag -5%.
`CCOC(=O)c1c(-c2ccc(OC)cc2)oc2ccc(OC(=O)N(C)C)cc12` gave GLP-1R inv ag 5.6µM*, PTHR1 ag -23%, KAT2A inh -23%, RGS4 inh -9%, HEK293 tox -8% and GLP1R ag 6%.
For COc1ccc(-n2c(/C=C/c3cccc(F)c3)nc3ccccc3c2=O)c(OC)c1 the results were GLP-1R inv ag -18%, PTHR1 ag -26%, KAT2A inh -3%, RGS4 inh -21%, HEK293 tox -4% and GLP1R ag 10%.
COc1ccc2nc(NC(=O)c3nc(S(=O)(=O)Cc4cccc(C)c4)ncc3Cl)sc2c1 was read as GLP-1R inv ag inconclusive, PTHR1 ag -32%, KAT2A inh -22%, RGS4 inh inconclusive and HEK293 tox inconclusive.
Screening C[C@]12CC[C@H](O)C[C@H]1CC[C@@H]1[C@@H]2CC[C@]2(C)[C@@H](C3=CC(=O)OC3)CC[C@]12O returned GLP-1R inv ag 0.5µM*, PTHR1 ag -12%, KAT2A inh -10%, RGS4 inh -10%, HEK293 tox inconclusive and GLP1R ag -10%.
